Shown is part of a subset that was picked to be rich in hits.
CBX7 inh: CBX7 inhibition, primary AlphaScreen; AID 1224903; normalised signal (fraction of DMSO) (test concentration not listed); AlphaScreen His6-CBX7 / biotin-H3K27me3 peptide binding; hits give low values; hit rate 1.1% among 66,000; O95931; in the data active means normalised signal below about 0.5
Target sequence (O95931 whole entry, looked up): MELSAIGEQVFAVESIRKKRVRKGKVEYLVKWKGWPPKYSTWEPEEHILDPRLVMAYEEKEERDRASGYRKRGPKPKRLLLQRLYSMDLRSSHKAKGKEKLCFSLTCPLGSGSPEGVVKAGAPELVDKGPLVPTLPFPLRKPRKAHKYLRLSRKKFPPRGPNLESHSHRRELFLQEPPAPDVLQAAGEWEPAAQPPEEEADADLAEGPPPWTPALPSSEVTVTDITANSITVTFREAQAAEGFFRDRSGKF
Numbers without * were called inactive; ! = not active in a repeat.

SMILES	CBX7 inh
Cc1ccc(NC(=O)c2c(C)nc(Nc3nc4ccccc4o3)nc2C)cc1	1.09
O=C(c1ccc2c(c1)N(Cc1ccc(F)cc1)CCS2)N1CCN(c2ccccc2)CC1	0.76
CCOC(=O)c1ccc(NC(=O)CSc2nccn2-c2cccc(Cl)c2)cc1	0.942
CCC1CCCCN1CCCNC(=O)c1cc(-c2cccnc2)nc2ccccc12 (configuration not stated)	1.08
O=C(O)c1[nH]c2ccc(Cl)cc2c1CC(=O)N1CCCCCC1	1.04
O=S(=O)(Nc1cccc2cccnc12)c1ccccc1O	0*
COc1ccc(NC(=O)c2c(NCc3cccs3)sc3c2CCC3)cc1	0.567
NS(=O)(=O)c1ccc(CCNC(=O)c2cnc3sccn3c2=O)cc1	0.949
CCC1CCCCN1S(=O)(=O)c1ccc2[nH]c(=O)cc(C(=O)NCc3ccc4c(c3)OCO4)c2c1 (configuration not stated)	0.931
COc1ccc(OC)c(NC(=O)c2c(NCc3ccncc3)sc3c2CCC(C)C3)c1 (configuration not stated)	0.655
CCCCN(CCCNC(=O)C1CC(=O)N(CCc2ccccc2)C1)c1ccccc1 (configuration not stated)	0.498*
Cc1ccc(NC(=O)c2cn(-c3ccc(C)c(C)c3)c(=O)c3ccccc23)c(Br)c1	0.949
COc1cc(C(=O)Nc2nc(-c3ccccn3)cs2)cc(OC)c1OC	0*
Cc1[nH]c2ccc(-c3nnc(SCCO)n3-c3ccc(Br)cc3)cc2c1C	0.455*
O=C(COc1ccc2oc3c(c2c1)CCCC3)Nc1ccccc1Br	1.04
COc1ccccc1C(=O)Nc1nc2ccccc2n1CCOc1ccccc1	0.836
Cc1cccc(NC(=O)C(=O)NCCCn2ccnc2)c1	0.418*
COC(=O)c1c[nH]n2c(NC3CCCCC3)c(-c3ccc(OC)cc3)nc12	0.317*
CCOC(=O)c1cnc2ccc(OC)cc2c1Nc1ccc(C)cc1	0.989
CCCn1cc(C2CC(=O)N(c3ccc(C)cc3)C2=O)c2ccccc21 (configuration not stated)	1.02
Cc1ccccc1C(=O)Nc1c(C(=O)c2ccc(Cl)cc2)oc2ccccc12	1.11
Cc1cc(C)n(-c2nnc(-c3ccccc3)c(-c3ccccc3)n2)n1	0.966
CCOc1cc2[nH]c(=O)n(Cc3ccc(C(=O)NCc4cccnc4)cc3)c(=O)c2cc1OCC	1.03
CCCCSCCCNC(=O)CSCc1nc(-c2ccc(OCC)cc2)oc1C	0.566
O=C(NCc1ccc(Cl)cc1)C1CCCN(C(=O)c2cnn(-c3ccccc3)c2-n2cccc2)C1 (configuration not stated)	1.04
SMILES	CBX7 inh
COc1ccccc1Nc1nc(-c2ccccc2Cl)nc2ccccc12	1.28
O=C(NCc1ccccc1Cl)Nc1cccs1	0.973
Cc1ccccc1Nc1nc(-c2sc(N)nc2C)cs1	0.66
c1ccc2c(-c3nc(C4CCCCC4)no3)cc(-c3ccncc3)nc2c1	0.49*
CCc1nc2ccccc2c(NC(=O)CN2CCN(C)CC2)c1C	0.0535*
O=C(O)CCc1ccc(-c2cccs2)n1-c1ccc(Br)cc1	1
O=C(Nc1ccc(F)cc1)C1CCCN1S(=O)(=O)c1cccc2cccnc12 (configuration not stated)	0.983
COc1ccc(-c2csc(NC(=O)c3ccccc3)n2)cc1	1.03
Cc1[nH]c2ccc(-c3nnc(SCCc4ccccc4)n3-c3ccccc3)cc2c1C	0.783
CC1CCN(S(=O)(=O)c2ccc(C(=O)Nc3nnc(-c4cccs4)o3)cc2)CC1	0.85
CCN(CCCNC(=O)CCn1nc(-c2ccc(Cl)cc2)ccc1=O)c1ccccc1	0.714
O=C(c1ccccc1)N1CCn2c3c(c4cc(C5CCCCC5)ccc42)CCCC31 (configuration not stated)	0.695
Cc1ccc(Nc2nc(-c3c(C)nc4sccn34)cs2)cc1	0.682
COc1ccc(OC)c(NC(=O)c2c(NCc3cccs3)sc3c2CCC3)c1	0.951
CCCCN(C)S(=O)(=O)c1ccc(C(=O)Nc2nnc(COC)o2)cc1	0.0893*
CCCn1cc(C2CC(=O)N(c3ccccc3C)C2=O)c2ccccc21 (configuration not stated)	0.464*
COC(=O)c1c(NC(=O)CN2CCCCCC2)sc2c1CCC(C)C2 (configuration not stated)	1.03
Cc1ccc2nc(SCc3ccc(Cl)cc3)[nH]c2c1	1.08
Cc1nc(N)sc1-c1csc(Nc2ncccn2)n1	0.693
CCC(=O)N1CCc2cc(S(=O)(=O)NC(CC(C)C)C(=O)Nc3ccccc3C)ccc21 (configuration not stated)	0.934
COc1ccccc1OCc1nc(-c2cccnc2)no1	1.12
CCOC(=O)c1cnc2ccc(OCC)cc2c1Nc1ccc(C)c(C)c1	1.21
CC(=O)Nc1ccc2nc(NC(=O)c3ccc(NC(=O)C4CCCCC4)cc3)sc2c1	0.995
CCN(c1ccccc1)S(=O)(=O)c1ccc2c(c1)CCN2C(C)=O	1
O=C1c2ccccc2C(=O)N1c1cccc(-c2csc(Nc3ccc(Oc4ccccc4)cc3)n2)c1	0.736
SMILES	CBX7 inh
O=S(=O)(c1ccc(F)cc1)N(CCCN1CCOCC1)Cc1cccs1	0.852
CC(=O)Nc1ccc(C(=O)CSc2n[nH]c(-c3ccncc3)n2)cc1	0.661
COCc1nnc(NC(=O)c2ccc(S(=O)(=O)N3CCCC(C)C3)cc2)o1 (configuration not stated)	0.794
COC(=O)c1c[nH]n2c(NC3CCCCCC3)c(-c3ccc(OC)cc3)nc12	0.339*
CC1CCCCN1S(=O)(=O)c1ccc(C(=O)Nc2nc(-c3ccncc3)cs2)cc1 (configuration not stated)	1.04
Cc1cc(NC(=O)CSc2nc(NCc3ccc(Cl)cc3)c3ccccc3n2)n[nH]1	0.831
CCOc1ccc(-n2c(C)nc3cc(C(=O)NCc4ccccc4OC)ccc32)cc1	0.919
Cc1cc(C)n2c(Nc3ccc(C(C)C)cc3)c(-c3ccccc3)nc2n1	0.907
CN(C)c1ccc(Nc2nc(-c3ccccc3Cl)nc3ccccc23)cc1	0.305*
O=C(NC1CCCCCCC1)c1nnc(Cc2ccc(Cl)cc2)o1	1.18
COc1ccc(C(=O)Nc2ccc(Cl)c(-c3nc4cc(C)c(C)cc4o3)c2)cc1	1.19
COc1cccc(CNS(=O)(=O)c2ccc3[nH]cc(C(=O)O)c(=O)c3c2)c1	0.897
CCn1c2c(c3cc(C4CCCCC4)ccc31)CCCC2O (configuration not stated)	0.47*
Cc1ccc(NC2c3ncccc3C(=O)N2Cc2ccc(F)cc2)cc1 (configuration not stated)	0.44*
O=C(NCc1ccccc1)c1ccc2c(c1)N(Cc1cccc(Cl)c1)C(=O)CS2	0.939
Cc1ccc(-c2csc(NC(=O)c3cccc(Oc4ccccc4)c3)n2)cc1	1.06
CCCCCCCOCC(O)Cn1c2ccccc2c2ccccc21 (configuration not stated)	1.15
CCc1cc2c(=O)c(-c3nc4ccccc4n3C)c(C)oc2c(CN2CCCCC2)c1O	0.989
O=C(CN1CCCCC1)Nc1c2c(nc3ccccc13)N(c1cccc(Cl)c1)CC2	0.995
CN(C)CC(=O)Nc1c2c(nc3c1CCC3)CCCC2	0.231*
O=C1CC(c2nc3ccccc3n2Cc2c(F)cccc2Cl)CN1c1ccccc1 (configuration not stated)	0.833
O=c1c(S(=O)(=O)c2ccccc2)c[nH]c2ccc(F)cc12	1.06
CCOC(=O)c1cnc2ccc(OCC)cc2c1N1CCN(c2ccccc2)CC1	0.736
Cc1ccc(NC(=O)CCc2nnc3ccc(N4CCN(c5cc(C)ccc5C)CC4)nn23)cc1	0.795

Bioassay records as filed in PubChem.
